From PubChem BioAssay AID493073 (Broad Institute, 2011) come the findings set out here.

Structures are written as SMILES. The whole screen tested about 1,200 compounds, of which about 810 (68%) were called active. The set was probably picked from earlier hits. A selection follows. Measured potencies and affinities stand elsewhere. A number with no mark means an inactive call. No rule for the calls is given here.

This assay is described as follows: TRPM1 promoter luciferase signal decrease, dose response, MITF inhibitor project, cell-based, SK-MEL-5, cherry-picked, set 3 (AID 493073). The settings on record: SK-MEL-5 TRPM1 promoter luciferase, 24 h; series mostly up to 35 µM; activity change, negative = inhibition: at the top concentration.
`O=C(/C=C/c1ccc2c(c1)OCCO2)c1ccccc1`: the “activity change, negative = inhibition” value was -51.6%.

Consider `O=C(Nc1ccccc1F)c1ccc2c(c1)OCO2`, for which the “activity change, negative = inhibition” value is -47.3%.

As to `CC(=O)N(c1nnc(-c2cccc(C)c2)s1)C1CCCC1`, the “activity change, negative = inhibition” value was 101%.

For `C/C(=N\Nc1nccnc1Cl)c1ccc(O)c(C)c1`, the “activity change, negative = inhibition” value is 91.9%.

Consider `CCCOc1ccc(-c2c(=O)n(O)c3ccccc3[n+]2[O-])cc1`, for which the “activity change, negative = inhibition” value was 37.1%.

Take `COc1ccc(C(=O)CN2Cc3ccccc3C2=N)cc1`: the “activity change, negative = inhibition” value was 76.8%.

On to `CN1CCN(CCCOc2ccc(-c3ccccc3)cc2)CC1`, for which the “activity change, negative = inhibition” value is 13.4%.

Consider `O=C(c1ccc(F)cc1)N1CCC(c2ccccc2)C1` (configuration not stated), for which the “activity change, negative = inhibition” value was 104%.

As to `COc1ccc2oc(=O)c(C(=O)Nc3ccccc3C)cc2c1`, the “activity change, negative = inhibition” value was -2.57%.

As for `COc1ccc(NC(=O)c2cc3ccccc3oc2=O)c(OC)c1`, the “activity change, negative = inhibition” value is 52.2%.

As for `COc1ccc(N/C=C\C(=O)c2ccc3ccccc3c2)cc1`, the “activity change, negative = inhibition” value was 88.6%.

Regarding `COc1ccc(COC(=O)c2n[nH]c3ccccc23)cc1F`, the “activity change, negative = inhibition” value was 47.7%.

Regarding `Cc1ccc(C(CNS(=O)(=O)c2ccc(Br)cc2)N2CCN(C)CC2)cc1` (configuration not stated), the “activity change, negative = inhibition” value was -81.2%.

In the case of `COc1ccc(/C=C/c2cc(C(F)(F)F)on2)cc1`, the “activity change, negative = inhibition” value was 107%.

Turning to `Cc1cccc(OCc2nc3ccccc3n2C)c1`, the “activity change, negative = inhibition” value was -19.5%.

Take `O=C(/C=C/c1ccc2c(c1)OCO2)N1CCCCC1`: the “activity change, negative = inhibition” value is 62.1%.

As to `O=C(Nc1ccccc1)C1Cc2ccccc2CN1C(=O)c1ccco1` (configuration not stated), the “activity change, negative = inhibition” value is 73.5%.

`CC(C)C(=O)Nc1ccc2nn(-c3ccc(F)cc3)nc2c1`: the “activity change, negative = inhibition” value is 7.63%.

With `CC(=O)Oc1ccc(C)cc1-n1nc2ccccc2n1`, the “activity change, negative = inhibition” value was 65.9%.

In the case of `CCOCCCNC(=O)/C(C#N)=C/c1ccc([N+](=O)[O-])o1`, the “activity change, negative = inhibition” value was -96.3%.

In the case of `CCOC(=O)c1sc(NC(=O)Nc2ccc(Cl)cc2)nc1C`, the “activity change, negative = inhibition” value is 96.9%.

On to `COc1ccc2oc(=N)c(C(=O)Nc3ccccc3Cl)cc2c1`, for which the “activity change, negative = inhibition” value was 21.5%.

`Cc1nc(NCCOc2ccccc2)sc1C(=O)Nc1ccccc1`: the “activity change, negative = inhibition” value is 46.1%.

Consider `O=C(Cc1ccccc1)Nc1ccc(NC(=O)c2ccco2)nc1`, for which the “activity change, negative = inhibition” value is -37.9%.

As to `CCOC(=O)c1ccc2nc(C)c(CCC(C)=O)c(Cl)c2c1`, the “activity change, negative = inhibition” value was 105%.

In the case of `Cn1c(/C(C#N)=C/c2ccc(-c3ccc(S(N)(=O)=O)cc3)o2)nc2ccccc21`, the “activity change, negative = inhibition” value is -79.9%.

On to `COc1ccc(/C=N/Nc2ccccn2)cc1OC`, for which the “activity change, negative = inhibition” value was 97.2%.

`S=c1[nH]nc(-c2ccco2)n1/N=C/C(Cl)=C/c1ccccc1`: the “activity change, negative = inhibition” value is 77.9%.

For the compound `Nc1ccccc1SC1CC(=O)N(c2ccc3c(c2)OCCO3)C1=O` (configuration not stated), the “activity change, negative = inhibition” value is 82.2%.

In the case of `COc1ccccc1N1CCN(/N=C/c2cccc(Cl)c2)CC1`, the “activity change, negative = inhibition” value was 132%.

Consider `Cc1csc(NC(=O)Cc2c(F)cccc2Cl)n1`, for which the “activity change, negative = inhibition” value is 78.6%.

Turning to `Clc1ccc(-c2noc(CN3CCOCC3)n2)cc1`, the “activity change, negative = inhibition” value was 81.6%.

For `O=C(CC(=O)c1ccccc1)Nc1ccccc1`, the “activity change, negative = inhibition” value is 12.2%.

As for `Cc1ccc(NC(=O)c2cnc3ccccc3n2)cc1C`, the “activity change, negative = inhibition” value is 44.3%.

As to `COc1ccc(-c2noc(-c3cccs3)n2)cc1OC`, the “activity change, negative = inhibition” value is 95.4%.

With `Cc1[nH]nc(Nc2ccc(Br)cc2)c1[N+](=O)[O-]`, the “activity change, negative = inhibition” value is 91.7%.

`CCOc1ccc2nc(NC(=O)Cc3cccs3)sc2c1`: the “activity change, negative = inhibition” value is 92.9%.

With `CCc1nc2oc3ccc(C)cc3c(=O)c2cc1C(=O)OC`, the “activity change, negative = inhibition” value was 89.6%.

Take `CS/C(N)=N/N=C/c1ccc2c(c1)OCO2`: the “activity change, negative = inhibition” value was 103%.

As for `COc1cccc(/C=N/Nc2nc3ccccc3[nH]2)c1OC`, the “activity change, negative = inhibition” value is 125%.

On to `COc1ccccc1N1CCN(/N=C\c2ccccc2)CC1`, for which the “activity change, negative = inhibition” value is 104%.

For the compound `COC(=O)c1ccc(/C=N/Nc2nc(C)c(C)s2)cc1`, the “activity change, negative = inhibition” value is 36%.

Consider `CC(C)c1ccc(C(=O)Nc2cccnc2)cc1`, for which the “activity change, negative = inhibition” value is 12.8%.

As to `O=C(Nc1ccc(Br)cc1)c1ccc2c(c1)OCO2`, the “activity change, negative = inhibition” value was 39.3%.

`O=C(CSc1nc2ccccc2[nH]1)c1ccc2c(c1)OCO2`: the “activity change, negative = inhibition” value is 102%.

Regarding `CCOc1ccc2cc(C#N)c(SCC(=O)OC)nc2c1`, the “activity change, negative = inhibition” value was 112%.

In the case of `CC(=O)Nc1ccc(-c2nc3ccccc3o2)cc1`, the “activity change, negative = inhibition” value was 57.7%.

`Cc1occc1C(=O)N/N=C/c1ccc(OCc2ccccc2)cc1`: the “activity change, negative = inhibition” value is 87.6%.

On to `CCc1nc2oc3ccccc3c(=O)c2cc1C(=O)OC`, for which the “activity change, negative = inhibition” value is 12.5%.

With `COc1ccc(-c2csc(Nc3ccccn3)n2)cc1OC`, the “activity change, negative = inhibition” value was -24.3%.

With `Cc1nc(-c2ccccn2)sc1C(=O)Nc1ccc(F)cc1F`, the “activity change, negative = inhibition” value is 45.1%.

As to `COCn1c(COc2ccccc2)nc2ccccc21`, the “activity change, negative = inhibition” value was 71.5%.

Turning to `Cc1ccc(-n2cc(CNCCCn3cccn3)c(-c3cccc(C)c3)n2)cc1`, the “activity change, negative = inhibition” value was -100%.

Regarding `Cc1oc(=O)c(NC(=O)c2ccccc2)cc1C(=O)c1ccccc1`, the “activity change, negative = inhibition” value was 90.5%.

Consider `CN(C)c1ccc(CNc2ccccn2)cc1`, for which the “activity change, negative = inhibition” value was 108%.

As to `CN(C)c1ccc(NC(=O)Nc2ccc3c(c2)nnn3C)cc1`, the “activity change, negative = inhibition” value is 90.3%.

Take `CN(C)c1ccc(/C=N/N2CCN(c3ccccn3)CC2)cc1`: the “activity change, negative = inhibition” value was 80.7%.

With `CC(C)OC(=O)CSc1nc2cc3c(cc2cc1C#N)OCO3`, the “activity change, negative = inhibition” value was 69%.

For the compound `O=C(Nc1ccc(N2CCOCC2)c(Cl)c1)c1cccc(F)c1`, the “activity change, negative = inhibition” value was 102%.

`Cc1ccc(N2C(=O)c3ccc(N)cc3C2=O)cc1C`: the “activity change, negative = inhibition” value was 101%.

Regarding `Oc1ccc(-c2nnc(SCC3CCCCC3)o2)cc1`, the “activity change, negative = inhibition” value was 108%.

On to `COc1ccc(C[C@H]2CN3C(=NC[C@@H]3C(C)C)N2CCNC(=O)c2ccc(C)c(Br)c2)cc1`, for which the “activity change, negative = inhibition” value is -111%.
